Most compounds without a hit are left out; they make up all but 21% or so of the library.
Pf growth 48h – inhibits P. falciparum growth in the first generation, 48 h. P. falciparum luciferase growth in erythrocytes, 48 h. Potency, µM (highest dose often 28.7 µM), for the others: top-dose activity change, negative = inhibition, hits mostly inhibitors. 310,000 tested, 5.9% active. AID 504832; note: potency is the fitted concentration of half-maximal effect; % is set by controls: 0 for no effect and ±100 for the full control effect
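Luciferase-expressing P. falciparum in infected erythrocytes (2% hematocrit, 0.1% parasitemia final) in RPMI 1640/0.5% Albumax were exposed to compound for 48 hours at 37 C, 5% CO2; growth read as luminescence.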
SARS PLpro yeast – blocks SARS-CoV papain-like protease in a yeast assay | 330,000 tested, 0.19% active | Potency, µM (titrated, usually from 32.9 µM), for inactives: at the highest dose activity, positive = growth rescue, hits mostly activators | S. cerevisiae expressing SARS-CoV PLpro, growth rescue; calls by dose curve; note: potency is the fitted concentration of half-maximal effect; 0% is about no effect; nearly all actives have a fitted effect of over 55% in size
Pf growth 96h – P. falciparum growth inhibition at 96 hours; Potency, µM (highest dose often 28.7 µM), inactives show at the highest dose activity change, negative = inhibition, usual class: inhibitors; AID 504834; P. falciparum luciferase reporter growth, 96 h; 320,000 tested, 6.9% active; note: potency is the fitted concentration of half-maximal effect; % is set by controls: 0 for no effect and ±100 for the full control effect
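Plates of compound plus infected erythrocytes (2% hematocrit, 0.05% parasitemia final) incubate 96 hours, 37 C, 5% CO2. Detection reagent added; reduced luminescence from the parasites' luciferase reporter flags inhibition.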
NS1 function inh – inhibitors of influenza NS1 protein function. Potency, µM (series often up to 46.1 µM), inactives show at the top dose activity, positive = more growth. 270,000 tested, 0.4% active. AID 2326; calls by dose curve; note: potency is the fitted concentration of half-maximal effect; actives are rising curves; nearly all actives have a fitted effect of over 50% in size
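Read-out: OD600 growth recovery of NS1-expressing budding yeast. Cells grown overnight at 30C in -URA glucose medium, washed, resuspended and diluted 1:100 in 2% galactose assay medium, pH 6.0. Same strain lacking NS1 served as positive control.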
CHX counter – counter-screen hit for Shiga toxin inhibitors, cycloheximide | cell reporter, cycloheximide protein synthesis inhibition counterscreen | 300,000 tested, 12% active | max response, %; in the data active = max response mostly above about 13%, no sharp cut-off; inactive = mostly below about 14%; note: read at 38.3 µM for the half of the compounds with a filed dose; 0% is about no effect
Shiga toxin inh – blocks Shiga toxin action in Vero cells; inhibition, % at 38.7 µM; 290,000 tested, 9.2% active; Vero cells, Shiga toxin protein synthesis inhibition reporter; in the data active = inhibition mostly above about 28%, no sharp cut-off; inactive = mostly below about 43%; note: 0% is about no effect
* = called active by the depositor; i = inactive; ? = inconclusive; / = no result given; [ ] = another dose, or the depositor's remark. Unless noted, calls come from the whole dose curve; as a rule, active = well fitted inhibition curve with a large enough effect; inconclusive = small, poorly fitted or top-dose-only effect, or another doubt; inactive = no such curve, though single readings can be large or run the other way.

SMILES	Pf growth 48h	SARS PLpro yeast	Pf growth 96h	NS1 function inh	CHX counter	Shiga toxin inh
COc1cc(OC)c2c(C)cc(=O)oc2c1C(CCN1CCN(c2ccccc2)CC1)c1ccc2c(c1)OCO2 (centres undefined)	3.29µM*	-2.9%	2.08µM*	-9.1%	8.9	-4.0
CC(C)NS(=O)(=O)c1ccc(NC(=S)NC(=O)c2ccc(-c3ccccc3)cc2)cc1	6.57µM*	-6.2%	2.62µM*	1.0%	7.5	-5.6
COc1cc(C(C(=O)NCc2ccccc2)N(Cc2ccco2)C(=O)c2cnccn2)cc(OC)c1OC (centres undefined)	9.28µM*	-0.7%	9.0%	/	-2.2	8.2
O=Cc1ccc(C(=O)OCC(=O)Nc2ccc(F)cc2F)cc1	26.8%	-1.4%	10.2%	-22.0%	-5.1	31.1
O=C(Nc1cccc(NC(=O)c2nccc3ccccc23)c1)c1ccco1	153.5%	-7.5%	?	-44.0%	45.4*	129.8*
O=C(c1ccco1)N1CCCC(c2nc3c(nnn3Cc3cccc(Cl)c3)c(=O)[nH]2)C1 (centres undefined)	?	7.5%	52.5%	7.7%	-6.7	-8.3
CC(C)C[C@H](NC(=O)[C@H](Cc1ccccc1)C[C@@H](O)[C@H](Cc1ccccc1)NC(=O)OC(C)(C)C)C(=O)N[C@@H](Cc1ccccc1)C(N)=O	/	/	/	/	5.4	-12.7
O=C(COC(=O)c1ccc(Br)c(S(=O)(=O)N2CCOCC2)c1)NC1CC1	/	-7.2%	/	/	/	/
Cc1cc(OCC(=O)Nc2cccnc2)c2c(C)c(C)c(=O)oc2c1	51.2%	4.9%	44.6%	1.0%	-0.7	13.1
O=C(Nc1cccc(Oc2ccc3c(c2)C(=O)NC3=O)c1)c1cccs1	23.8%	-11.5%	-0.3%	-2.0%	-6.1	-10.0
COc1cccc(OC2OC3COC(C)(C)OC3C(O)C2NC(C)=O)c1 (centres undefined)	4.2%	-0.3%	29.9%	0.9%	2.0	-21.5
CCOC(=O)c1sc2ncc([N+](=O)[O-])cc2c1N	56.0%	-0.2%	125.0%	-0.8%	-0.7	11.0
Cc1ccc(C)c(Cn2nnc(C(=O)Nc3ccc4c(c3)OCCO4)c2N)c1	?	0.9%	-7.2%	/	/	/
O=[N+]([O-])c1ccc(-c2nnc(S)n2-c2ccccc2)cc1	97.1%	-2.6%	-31.7%	10.0%	28.4*	/
COc1ccccc1NS(=O)(=O)/C=C/c1ccccc1	-6.3%	-9.4%	8.28µM*	-12.7%	-0.1	-7.6
O=C(N/N=C/c1ccccc1Cl)C1CC1	0.8%	-2.8%	19.4%	-6.5%	5.9	-2.0
Cc1occc1-c1nnc(SCC(=O)c2ccc(F)cc2)n1Cc1ccco1	-15.3%	1.0%	/	-2.2%	12.5*	14.3
COc1ccc(C(=O)NC(C)CCCC(C)(C)O)cc1OC1CCN(C(C)=O)CC1 (centres undefined)	-3.7%	3.8%	7.38µM*	-0.2%	-0.8	-7.0
Cn1nnc(NC(=S)NC(=O)c2cc(Cl)ccc2Cl)n1	8.28µM*	3.3%	4.15µM*	-73.2%	-1.0	15.4
CCN(C(=O)COC(=O)C1CC1)c1c(N)n(Cc2ccccc2)c(=O)[nH]c1=O	?	-2.7%	?	/	/	/
Cc1ccc(NC(=O)c2sc3nc(N4CCOCC4)c4c(c3c2N)CC(C)(C)OC4)cc1	?	-4.3%	68.9%	-5.4%	22.3*	6.5
CCc1cccc(CC)c1NC(=O)COn1nnc2ccc(C(F)(F)F)cc21	0.1%	-4.2%	10.6%	-0.8%	-2.9	-4.3
O=C(O)C1C2C=CC(C2)C1C(=O)NC(c1ccccc1)c1ccccc1 (centres undefined)	0.9%	-7.9%	/	-4.0%	-1.5	-15.2
CCc1ccc2c(COC(=O)c3n[nH]c4ccccc34)cc(=O)oc2c1	1.3%	11.7%	-6.0%	-17.5%	46.4*	93.5*
CCOc1cc2[nH]c(=S)n(Cc3ccc(C(=O)O)cc3)c(=O)c2cc1OCC	26.1%	4.8%	9.28µM*	5.8%	-1.5	-5.2
SMILES	Pf growth 48h	SARS PLpro yeast	Pf growth 96h	NS1 function inh	CHX counter	Shiga toxin inh
COc1cc(NC(=O)c2cc3c(Cl)nc4ccccc4c3s2)cc(OC)c1OC	0.828µM*	28.6%	?	12.3%	5.6	-12.5
Cc1ccc2c(CN(C)Cc3ccc(OC(F)F)cc3)cc(=O)oc2c1C	?	-2.7%	?	-39.3%	5.7	27.8
COc1ccc(CC(=O)Nc2nc(C(C)(C)C)cs2)cc1	-6.6%	-12.1%	-12.3%	9.9%	10.0	22.5
Cc1ccc(Cn2c(=N)n(CC(=O)c3ccccc3)c3ccccc32)cc1	?	-0.3%	39.3%	13.8%	-4.4	11.4
CCC(=O)N1CCN(c2ccc(NC(=O)c3ccc(C#N)cc3F)cc2Cl)CC1	-20.2%[5.75 µM]	0.8%	?	/	-1.9	1.1
CC(=O)Nc1cccc(/C(C)=N/NC(=O)c2cccc(S(=O)(=O)N3CCOCC3)c2)c1	-1.9%	0.7%	11.7µM*	/	-1.0	14.1
O=S(=O)(c1cccc(F)c1)N1CCN(S(=O)(=O)c2ccc3c(c2)OCCO3)CC1	/	/	/	/	2.7	16.5
CN(C1CCCCC1)S(=O)(=O)c1ccc(=S)[nH]c1	?	-0.6%	?	/	/	/
c1ccc(C2=NNC(=NCc3ccc4c(c3)OCO4)SC2)cc1	11.5%	28.4%	?	10.4%	18.0*	80.4*
N#CC1=C(SCC(=O)c2ccc(Cl)cc2)NC2=C(C(=O)CCC2)C1c1ccco1 (centres undefined)	?	3.0%	-0.2%	?	8.2	-15.7
Cc1ccc(-n2cc(CN3CCN(c4ccccn4)CC3)c(-c3ccc(F)cc3)n2)cc1	9.28µM*	-4.0%	-11.6%	1.8%	4.4	32.6
Cc1ccccc1Cn1ccc(NC(=O)c2onc(C)c2Cl)n1	37.3%	-19.3%	14.7%	-41.4%	28.6*	75.9*
CCCc1ccc(OCc2ccc(C(=O)OC)o2)c(OC)c1	123.3%	-22.5%	-1.1%	-31.7%	76.3*	146.2*
CCOC(=O)c1ccc(Nc2ncnc3nc[nH]c23)cc1	62.4%	2.4%	10.2%	2.9%	22.4*	43.9*
CN(C(=O)c1ccco1)c1nnc(C23CC4CC(CC(C4)C2)C3)s1	?	-17.4%	-97.9%	-36.7%	56.8*	83.2*
COc1ccc(OC2C(=O)N(Cc3ccc4c(c3)OCO4)C2c2cccs2)cc1 (centres undefined)	-0.9%	-3.1%	11.3%	6.1%	-2.6	-20.8
OCCc1c[nH]c2ccc(OCc3ccccc3)cc12	0.0%	-2.4%	-6.2%	-24.4%	-3.5	17.6
COc1cc(NC(=O)C[n+]2ccc(C(=O)c3ccccc3)cc2)cc(OC)c1	/	-7.7%	/	/	/	/
CCOC(=O)C1CCCN(c2c(NCCN(CC)c3ccccc3)c(=O)c2=O)C1 (centres undefined)	10.4µM*	4.3%	-28.9%	2.8%	1.0	7.8
CCOC(=O)c1sc(NC(=O)Nc2ccc(Cl)cc2)nc1C	?	-4.1%	39.2%	6.3%	42.9*	72.2*
C/C(=N\N=C(N)N)c1ccc(C)c(C)c1	9.28µM*	1.3%	11.7µM*	6.7%	8.2	-3.8
COc1ccc(S(=O)(=O)N2CCCCCC2)cc1NC(=O)c1c2c(nc3ccccc13)CCN(Cc1ccccc1)C2	1.47µM*	26.4%	1.47µM*	23.1%	12.4	-11.4
C=CCn1c(Cc2cccs2)nnc1SCC(=O)c1ccc2ccccc2c1	/	-25.1%	12.1%	-9.8%	8.1	-15.7

From PubChem BioAssay
